We go through five compounds from PubChem BioAssay (NCATS).

Assay [1] deals with Cytochrome P450 1A2 (Homo sapiens) (UniProt P05177). Description: p450-cyp1a2 (AID 410; calls by dose curve; note: potency is the fitted concentration of half-maximal effect). The procedure, abridged: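 Read-out is luminescence from luciferin produced by CYP1A2 demethylation of Luciferin-ME (100uM, at Km). Detection reagent stopped the 60 min NADPH-dependent reaction; signals were normalized to 57 uM furafylline.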
Assay [2] in a line: NFAT Signaling Pathway (AID 444; active = well fitted curve in either direction with a large enough effect, not every such curve was filed as active;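 note: carbachol stimulus at about its EC50 of 1 µM final; % is set by controls: 0 for no effect and ±100 for the full control effect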). The following applies: Jurkat NFAT-bla M1, carbachol, beta-lactamase ratio, 5 h; at 17.2 µM (top of the series) unless noted. The method, boiled down: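 Jurkat cells carrying an NFAT-driven β-lactamase reporter and co-transfected muscarinic M1 receptor were treated with compound plus carbachol (1 uM final, an EC50 level) for 5 h at 37 °C. CCF4 loading followed for 1 h at RT; 460/530 nm ratio gave %activity.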

Assay [3] is described as follows: Stat Signaling Pathway (AID 446; active = well fitted curve in either direction with a large enough effect, not every such curve was filed as active;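 note: ME-180 cervical cancer cells given 40 pM IL-6 alongside compound; SIE-controlled beta-lactamase reporter measured as 460/530 nm FRET emission ratio; % is set by controls: 0 for no effect and ±100 for the full control effect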). The following applies: ME-180 SIE beta-lactamase reporter, IL-6 stimulated, 5 h; at 17.2 µM (top of the series) unless noted. The method, boiled down: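 Compound effects on IL-6-induced STAT reporter activity were measured in ME-180 cells. After overnight culture, cells were co-treated with 40 pM IL-6 for 5 hrs before beta-lactamase substrate loading at room temperature.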

Assay [4] concerns the target Glucocorticoid receptor (Homo sapiens) (UniProt P04150). Description: GR-GFP Redistribution (AID 450;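 active = compounds whose dose series gives a full or clear partial fitted curve of increased nuclear translocation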; note: potency is the fitted concentration of half-maximal effect).
Assay [5] has the same target. Kind of assay: GR-EFC Redistribution (AID 451; calls by dose curve; note: potency is the fitted concentration of half-maximal effect). The following applies: CHO-K1 GR-EFC translocation, beta-gal luminescence, 2 h. The method, boiled down: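 CHO-K1 cells stably expressing nuclear-localized β-gal enzyme acceptor and GR fused C-terminally to the enzyme donor fragment; ligand-driven nuclear translocation restores β-gal by complementation. Compounds titrated up to 46 uM final, 2 h at 37 °C; luminescence read.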

In assay [6] the target is 3',5'-cyclic-AMP phosphodiesterase 4B (Homo sapiens) (UniProt Q07343). Kind of assay: qHTS Assay for Inhibitors of PDE-IV (AID 607; active = well fitted activation curve with a large enough effect in the main read-out, with a control signal flat, not every such curve was filed as active; note: % of control where 0% means no effect). The method, boiled down:
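ACTOne HEK293 cells carry a modified cAMP-gated CNG channel and express endogenous PDE4; plated 1000 cells/well, compounds up to 22.9 uM final. Membrane-potential dye fluorescence (ex 535/em 590) was read; parental cells received 10 uM forskolin + 100 uM RO 20-1724.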
(In qHTS, concentration-response curves come from the screen itself.)

The target of assay [7] is Cytochrome P450 3A4 (Homo sapiens) (UniProt P08684). Description: qHTS Assay for Activators of Cytochrome P450 3A4 (AID 885). Note: nearly all actives have a fitted effect of over 65% in size. The procedure, abridged: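 CYP3A4 activity: Luciferin-PPXE O-dealkylation, 25uM substrate, 200mM KPO4, RT throughout. Read-out is luciferase luminescence; higher values reflect activation.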
Cytochrome P450 3A4 (Homo sapiens), sequence (P08684 whole entry, looked up): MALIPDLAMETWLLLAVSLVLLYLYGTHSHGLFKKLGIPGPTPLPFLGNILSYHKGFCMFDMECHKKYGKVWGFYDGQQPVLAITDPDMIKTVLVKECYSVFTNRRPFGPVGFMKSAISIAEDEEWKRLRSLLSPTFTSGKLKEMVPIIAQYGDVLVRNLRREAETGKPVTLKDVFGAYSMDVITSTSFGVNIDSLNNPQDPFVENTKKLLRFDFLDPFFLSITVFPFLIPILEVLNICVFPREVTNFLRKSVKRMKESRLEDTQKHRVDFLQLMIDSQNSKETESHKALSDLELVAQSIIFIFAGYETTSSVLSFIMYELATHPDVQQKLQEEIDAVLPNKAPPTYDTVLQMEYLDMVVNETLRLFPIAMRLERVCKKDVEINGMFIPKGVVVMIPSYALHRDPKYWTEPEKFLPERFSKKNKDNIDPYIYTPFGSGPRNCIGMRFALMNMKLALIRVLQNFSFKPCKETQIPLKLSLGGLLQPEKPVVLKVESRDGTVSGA
In assay [8] the target is Pyruvate kinase PKM (Homo sapiens) (UniProt P14618). Kind of assay: qHTS Assay for Activators of Human Muscle Pyruvate Kinase (AID 954; active = well fitted curve in the direction sought with a large enough effect, not every such curve was filed as active;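 note: 0% = uninhibited enzyme and -100% = no enzyme or full thiadiazolimine inhibition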). The procedure, abridged:
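A coupled luminescent readout tracked ATP made from ADP by purified PKM2. Final conditions included 0.1 nM enzyme, PEP and ADP at 0.5 and 0.1 mM, pH 7.2 imidazole buffer with BSA, and a one-hour room-temperature reaction.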

Assay [9] concerns the target Pyruvate kinase (Leishmania mexicana) (UniProt Q27686). Description: qHTS Validation Assay for Activators of Leishmania Mexicana Pyruvate Kinase (AID 959). The procedure, abridged:
(§1)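 Compounds are tested as eight-point concentration series. Reactions contain 0.2 nM LmPYK E451W, 0.5 mM PEP, 0.1 mM ADP, 7 mM MgCl2 and 50 mM KCl at pH 7.2, run 1 h at room temperature, then read by PKLight luminescence.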

For assay [10], the target named is Alpha-galactosidase A (Homo sapiens) (UniProt P06280). Description: Counterscreen for Glucocerebrosidase Inhibitors: qHTS Assay for Human alpha-Galactosidase at pH 4.5 (AID 992). Note: 0% is about no effect. The procedure, abridged: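 Citrate buffer pH 4.5, Tween-20 0.005%. Enzyme 2 nM, substrate 80 uM, 20 min RT. Stop pH 10. Fluorescence Ex 365/Em 440. AC50 by Hill fit.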
Alpha-galactosidase A (Homo sapiens), sequence (P06280 whole entry, looked up): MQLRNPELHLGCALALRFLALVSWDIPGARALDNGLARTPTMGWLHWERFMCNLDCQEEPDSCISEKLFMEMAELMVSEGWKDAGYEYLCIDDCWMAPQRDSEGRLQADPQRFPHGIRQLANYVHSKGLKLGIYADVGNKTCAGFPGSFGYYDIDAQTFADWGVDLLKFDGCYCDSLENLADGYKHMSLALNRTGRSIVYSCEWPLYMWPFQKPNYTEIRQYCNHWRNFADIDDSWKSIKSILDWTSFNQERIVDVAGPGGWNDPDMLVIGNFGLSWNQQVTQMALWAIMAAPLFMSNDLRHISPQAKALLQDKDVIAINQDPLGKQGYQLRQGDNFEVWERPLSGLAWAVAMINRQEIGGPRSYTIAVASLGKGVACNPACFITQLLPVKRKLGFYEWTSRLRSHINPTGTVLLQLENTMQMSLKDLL
On the technique in general: Counterscreens check selectivity or assay interference.

For assay [11], the target named is alpha-glucosidase (Oryza sativa, rice) (UniProt Q653V4). Description: Counterscreen for Glucocerebrosidase Inhibitors: qHTS Assay for Rice alpha-Glucosidase at pH 5.0 (AID 997).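 Note: 0% = full activity with enzyme and -100% = basal without enzyme.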 The procedure, abridged:
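Endpoint fluorogenic assay at pH 5.0: compounds (0.7 nM to 77 uM) titrated against 4 nM rice enzyme and 400 uM 4-MU-alpha-glucoside for 20 min at room temperature; NaOH/glycine stop, read ex 365/em 440 nm, Hill-fitted AC50.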

In assay [12] the target is Mitogen-activated protein kinase 10 (Mus musculus) (UniProt Q61831). Description: JNK3 AlphaScreen Assay (AID 530; active = well fitted curve in either direction with a large enough effect, not every such curve was filed as active;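 note: kinase came from lysate of stimulated human HepG2 cells; signal reports phosphorylation of biotinylated GST-cJun 1-79 at Ser73 with 10 µM ATP; % is set by controls: 0 for no effect and ±100 for the full control effect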). The method, boiled down: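 Biotinylated GST-cJun(1-79) served as substrate for JNK3 in HepG2 lysates stimulated with IL-1beta and TNF-alpha. ATP was 10 uM final, pH 7.6. Ser73 phosphorylation was quantified by AlphaScreen (680 nm excitation).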
On the technique in general: Alpha assays give light when donor and acceptor beads are brought close together.

Assay [13] has as its target Cytochrome P450 2C9 (Homo sapiens) (UniProt P11712). Description: qHTS Assay for Inhibitors and Substrates of Cytochrome P450 2C9 (AID 883). Note: potency is the fitted concentration of half-maximal effect; nearly all actives have a fitted effect of over 60% in size. The method, boiled down:
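CYP2C9 deoxyluciferin hydroxylation, 37C, 60 min with NADPH regeneration; 10nM enzyme, 100uM Luciferin-H (KM). Glo detection reagent stopped reaction; luminescence normalized to sulphaphenazole (57uM) full inhibition.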

For assay [14], the target named is Cytochrome P450 3A4 (Homo sapiens) (UniProt P08684). Kind of assay: qHTS Assay for Inhibitors and Substrates of Cytochrome P450 3A4 (AID 884). Note: potency is the fitted concentration of half-maximal effect; nearly all actives have a fitted effect of over 50% in size. The method, boiled down:
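Luminescent readout of luciferin produced by CYP3A4 (20 nM) dealkylation of Luciferin-PPXE, 25 uM (its KM). NADPH-driven reaction ran 60 min at RT after 10 min compound preincubation; data scaled to 57 uM ketoconazole as 100% inhibition.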

The nature of assay [15]: qHTS Assay for Identification of Small Molecule Antagonists for NFkB Signaling Pathway (AID 895; active = well fitted inhibition curve with a large enough effect in the signal ratio, with a control signal flat, not every such curve was filed as active; the % refers to the signal ratio; note: potency is the fitted concentration of half-maximal effect). The method, boiled down:
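NFkB-bla ME-180 cervical carcinoma cells with beta-lactamase reporter under NFkB response element; compounds added, then TNF alpha at 10 pM final (EC50), 5 h at 37 C. LiveBLAzer substrate 2 h, room temperature; emission 460/530 nm at 405 nm excitation.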

The target of assay [16] is Cytochrome P450 2C19 (Homo sapiens) (UniProt P33261). Kind of assay: qHTS Assay for Inhibitors and Substrates of Cytochrome P450 2C19 (AID 899). Note: potency is the fitted concentration of half-maximal effect; nearly all actives have a fitted effect of over 60% in size. The method, boiled down: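 In 50mM KPO4, the reaction held 5nM enzyme and KM-level (10uM) Luciferin-H EGE; it ran 60 min at 37C after NADPH regeneration and a 10 min compound preincubation. Luminescence values were scaled to 57uM ketoconazole as complete inhibition.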
Cytochrome P450 2C19 (Homo sapiens), sequence (P33261 whole entry, looked up): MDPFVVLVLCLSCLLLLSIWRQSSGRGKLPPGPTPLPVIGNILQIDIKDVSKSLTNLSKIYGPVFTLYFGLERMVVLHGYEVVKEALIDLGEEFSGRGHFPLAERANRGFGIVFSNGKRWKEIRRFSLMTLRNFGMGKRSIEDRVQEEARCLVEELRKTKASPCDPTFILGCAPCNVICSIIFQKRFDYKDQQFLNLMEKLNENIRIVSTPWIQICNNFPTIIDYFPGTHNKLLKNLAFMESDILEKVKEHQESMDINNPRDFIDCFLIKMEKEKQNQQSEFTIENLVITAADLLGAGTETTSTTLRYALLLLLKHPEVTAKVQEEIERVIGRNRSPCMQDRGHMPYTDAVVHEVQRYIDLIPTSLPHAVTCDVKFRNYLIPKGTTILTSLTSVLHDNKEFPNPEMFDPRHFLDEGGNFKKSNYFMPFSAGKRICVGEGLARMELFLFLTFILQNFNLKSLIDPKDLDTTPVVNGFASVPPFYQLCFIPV

Assay [17] in a line: qHTS Assay for Identification of Small Molecule Agonists for Thrombopoietin (TPO) Signaling Pathway (AID 917). Note: % is set by controls: 0 for no effect and ±100 for the full control effect. The method, boiled down:
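Human TPO receptor–transfected Ba/F3 cells (murine, IL-3-dependent) in IL-3-deficient medium; compounds plus TPO at EC50, 26 pM final; 24 hrs, 37 C; GpIIb-luciferase luminescence after 10 min RT detection.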

The target in assay [18] is Pyruvate kinase (Leishmania mexicana) (UniProt Q27686). Description: qHTS Validation Assay for Inhibitors of Leishmania Mexicana Pyruvate Kinase (AID 945).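 Note: 0% = DMSO only neutral control wells.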 The procedure, abridged:
as §1

Assay [19] in a line: AP1 Signaling Pathway (AID 357; active = well fitted curve in either direction with a large enough effect, not every such curve was filed as active). The following applies: ME-180 (cervical carcinoma) AP-1-bla reporter, EGF-induced, beta-lactamase ratio, 5 h; at 17.2 µM (top of the series) unless noted. The procedure, abridged: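 Titration-series screen for positive or negative modulators of EC50 EGF-induced signaling in ME-180 cells carrying an AP-1-driven beta-lactamase reporter. After 5 hours at 37 degrees Celsius, CCF4 460nm/530nm emission ratio gave %Activity; AC50 values derived.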

Assay [20] addresses Muscarinic acetylcholine receptor M1 (Rattus norvegicus) (UniProt P08482). Kind of assay: qHTS Assay for Antagonists of Acetylcholine Muscarinic M1 Receptor: Kinetic Measurement of Intracellular Calcium Response (AID 943). Note: potency is the fitted concentration of half-maximal effect; nearly all actives have a fitted effect of over 75% in size. The method, boiled down: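 Quantitative HTS in CHO-M1 (rat receptor) cells: 10 min compound exposure ahead of 100 nM carbachol, Fluo-4 fluorescence followed 4 min, value expressed as peak-to-basal ratio.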

Molecules are shown by their SMILES. Unmarked numbers belong to inactive results. Inconclusive results are not listed. Activity calls are given as the source filed them. Unless noted, calls come from the whole dose curve; as a rule, active = well fitted curve in the direction sought with a large enough effect; inconclusive = small, poorly fitted or top-dose-only effect, or another doubt; inactive = no such curve, though single readings can be large; an effect the other way counts as inactive or inconclusive.

Cytochrome P450 1A2 (Homo sapiens), sequence (P05177 whole entry, looked up): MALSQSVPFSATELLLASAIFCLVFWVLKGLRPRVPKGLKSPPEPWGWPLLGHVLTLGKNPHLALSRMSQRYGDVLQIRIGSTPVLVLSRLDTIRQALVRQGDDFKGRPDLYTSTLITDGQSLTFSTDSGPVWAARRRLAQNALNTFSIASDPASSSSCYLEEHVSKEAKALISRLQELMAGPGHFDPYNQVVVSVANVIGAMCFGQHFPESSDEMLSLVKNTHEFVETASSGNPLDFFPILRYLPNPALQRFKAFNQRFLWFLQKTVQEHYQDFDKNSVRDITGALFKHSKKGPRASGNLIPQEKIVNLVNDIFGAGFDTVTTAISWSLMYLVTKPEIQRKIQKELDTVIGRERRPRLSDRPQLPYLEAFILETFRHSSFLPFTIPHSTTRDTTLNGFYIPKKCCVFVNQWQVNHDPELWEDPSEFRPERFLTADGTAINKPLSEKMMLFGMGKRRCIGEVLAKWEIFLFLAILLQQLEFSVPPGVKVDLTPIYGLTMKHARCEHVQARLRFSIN
Pyruvate kinase (Leishmania mexicana), sequence (Q27686 2-499 E452W): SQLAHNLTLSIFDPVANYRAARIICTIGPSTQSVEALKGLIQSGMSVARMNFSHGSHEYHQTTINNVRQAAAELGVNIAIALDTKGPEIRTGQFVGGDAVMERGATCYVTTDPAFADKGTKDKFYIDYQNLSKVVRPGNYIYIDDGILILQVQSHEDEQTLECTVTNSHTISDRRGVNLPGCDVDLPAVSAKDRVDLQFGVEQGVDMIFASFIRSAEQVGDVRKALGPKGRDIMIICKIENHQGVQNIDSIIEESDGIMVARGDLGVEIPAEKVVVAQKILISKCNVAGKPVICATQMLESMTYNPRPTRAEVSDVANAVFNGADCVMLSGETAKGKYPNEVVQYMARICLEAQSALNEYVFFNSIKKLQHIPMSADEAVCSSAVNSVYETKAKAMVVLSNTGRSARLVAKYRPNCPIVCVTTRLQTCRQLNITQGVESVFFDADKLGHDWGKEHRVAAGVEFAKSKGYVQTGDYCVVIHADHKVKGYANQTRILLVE
Pyruvate kinase PKM (Homo sapiens), sequence (P14618 whole entry, looked up): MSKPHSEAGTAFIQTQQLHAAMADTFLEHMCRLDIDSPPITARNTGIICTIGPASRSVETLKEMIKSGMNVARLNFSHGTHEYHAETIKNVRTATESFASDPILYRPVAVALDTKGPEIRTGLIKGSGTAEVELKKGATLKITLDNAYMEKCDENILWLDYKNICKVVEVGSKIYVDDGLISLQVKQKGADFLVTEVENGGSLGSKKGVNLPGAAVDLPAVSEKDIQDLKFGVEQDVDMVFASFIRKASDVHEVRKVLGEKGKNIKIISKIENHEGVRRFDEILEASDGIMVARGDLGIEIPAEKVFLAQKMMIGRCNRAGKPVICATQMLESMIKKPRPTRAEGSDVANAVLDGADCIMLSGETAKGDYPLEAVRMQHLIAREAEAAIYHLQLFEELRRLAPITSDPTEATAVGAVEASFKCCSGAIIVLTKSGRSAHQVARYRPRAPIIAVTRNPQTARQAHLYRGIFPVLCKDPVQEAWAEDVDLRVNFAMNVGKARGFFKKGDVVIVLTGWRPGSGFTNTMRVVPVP
Glucocorticoid receptor (Homo sapiens), sequence (P04150 whole entry, looked up, the tested form may be a part): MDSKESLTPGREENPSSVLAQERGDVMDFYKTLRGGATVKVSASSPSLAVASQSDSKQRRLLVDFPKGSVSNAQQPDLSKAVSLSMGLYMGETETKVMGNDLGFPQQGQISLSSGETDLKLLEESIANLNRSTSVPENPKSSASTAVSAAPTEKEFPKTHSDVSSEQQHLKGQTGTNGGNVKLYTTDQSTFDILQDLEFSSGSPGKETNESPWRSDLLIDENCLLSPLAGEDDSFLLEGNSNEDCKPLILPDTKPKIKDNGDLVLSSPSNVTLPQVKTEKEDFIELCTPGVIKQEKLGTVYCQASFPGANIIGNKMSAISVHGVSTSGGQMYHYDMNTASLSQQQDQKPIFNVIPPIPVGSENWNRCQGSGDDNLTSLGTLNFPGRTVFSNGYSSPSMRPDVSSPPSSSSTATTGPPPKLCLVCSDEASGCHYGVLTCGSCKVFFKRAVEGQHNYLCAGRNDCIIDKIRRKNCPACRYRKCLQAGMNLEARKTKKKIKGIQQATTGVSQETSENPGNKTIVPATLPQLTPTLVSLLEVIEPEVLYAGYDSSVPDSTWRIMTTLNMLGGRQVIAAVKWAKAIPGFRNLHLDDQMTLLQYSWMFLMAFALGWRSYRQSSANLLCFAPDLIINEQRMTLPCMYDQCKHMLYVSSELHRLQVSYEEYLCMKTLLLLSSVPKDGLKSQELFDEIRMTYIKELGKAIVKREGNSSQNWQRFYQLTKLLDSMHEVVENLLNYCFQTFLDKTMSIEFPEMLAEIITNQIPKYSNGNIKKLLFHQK
3',5'-cyclic-AMP phosphodiesterase 4B (Homo sapiens), sequence (Q07343 whole entry, looked up): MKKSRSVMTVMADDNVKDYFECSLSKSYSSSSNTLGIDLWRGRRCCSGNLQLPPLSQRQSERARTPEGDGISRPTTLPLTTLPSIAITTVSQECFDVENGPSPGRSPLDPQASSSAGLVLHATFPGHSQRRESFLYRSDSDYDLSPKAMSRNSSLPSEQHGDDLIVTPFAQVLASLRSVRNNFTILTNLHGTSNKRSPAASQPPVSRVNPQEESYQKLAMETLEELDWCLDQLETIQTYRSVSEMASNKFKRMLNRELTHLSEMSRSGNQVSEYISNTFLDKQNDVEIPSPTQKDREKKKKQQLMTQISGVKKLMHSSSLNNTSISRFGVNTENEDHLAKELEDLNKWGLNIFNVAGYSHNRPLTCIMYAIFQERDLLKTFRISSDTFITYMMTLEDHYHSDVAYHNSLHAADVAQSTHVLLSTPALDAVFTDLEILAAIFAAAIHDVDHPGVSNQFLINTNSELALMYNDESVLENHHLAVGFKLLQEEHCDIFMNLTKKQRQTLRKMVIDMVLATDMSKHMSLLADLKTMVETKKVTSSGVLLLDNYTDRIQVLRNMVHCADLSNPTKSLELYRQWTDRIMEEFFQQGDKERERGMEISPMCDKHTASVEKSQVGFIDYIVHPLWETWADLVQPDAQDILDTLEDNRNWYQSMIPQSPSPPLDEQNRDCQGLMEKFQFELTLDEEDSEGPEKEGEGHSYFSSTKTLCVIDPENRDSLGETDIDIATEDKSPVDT
Cytochrome P450 2C9 (Homo sapiens), sequence (P11712 whole entry, looked up): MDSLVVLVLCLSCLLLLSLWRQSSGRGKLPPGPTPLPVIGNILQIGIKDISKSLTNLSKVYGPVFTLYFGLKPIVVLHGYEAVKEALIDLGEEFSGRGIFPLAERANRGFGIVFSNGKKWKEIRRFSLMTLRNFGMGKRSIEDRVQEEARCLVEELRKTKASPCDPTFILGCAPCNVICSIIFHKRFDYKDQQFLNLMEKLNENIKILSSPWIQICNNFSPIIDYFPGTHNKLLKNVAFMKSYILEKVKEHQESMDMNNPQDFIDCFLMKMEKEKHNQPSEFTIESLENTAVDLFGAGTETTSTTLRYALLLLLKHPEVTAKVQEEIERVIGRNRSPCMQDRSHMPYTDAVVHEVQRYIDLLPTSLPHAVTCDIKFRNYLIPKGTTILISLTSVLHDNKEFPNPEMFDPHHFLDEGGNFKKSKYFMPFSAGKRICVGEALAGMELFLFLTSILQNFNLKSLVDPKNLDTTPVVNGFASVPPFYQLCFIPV

On to `O=C(/C=C\c1ccc(O)c(O)c1)OCCc1ccccc1`, for which the results for the Potency in [1], in assay [4] and in [5] were 1 µM (active), greater than 46 µM and greater than 46 µM, respectively. For the same compound, the activity change, negative = inhibition in assay [2] is -12.2% [at 38 µM]. The activity, negative = inhibition in assay [3] was -10.7% [at 38 µM]. The Potency entry in [6], in assay [7] and in [9] was “inactive” each time. Also, the compound was called inactive in [8], in assay [10] and in [11].
Consider `C#CCN1C(C)=C(C(=O)OC)[C@@H](c2cccc([N+](=O)[O-])c2)C(C(=O)OCC)=C1C`, for which the Potency was 12.6 µM (active) in [1]; greater than 46 µM in assay [4]; greater than 46 µM in assay [5]; 0.316 µM (active) in [13]; 3.16 µM (active) in assay [14]; 3.55 µM (active) in assay [15]. Also, the Potency in assay [16] was 5.01 µM (active). Also, the activity, negative = inhibition in assay [3] was -3.77% [at 38 µM]. Moreover, the Potency result in [12], in [6], in assay [7], in [17] and in assay [18] was “inactive” throughout. Further, the compound was classed as inactive in [8], in assay [10] and in assay [11].
For the compound `Cn1c(N2CCOCC2)nc2c1c(=O)n(Cc1ccc(Cl)c(Cl)c1)c(=O)n2C`, the activity change, negative = inhibition in assay [19] is -18.7%. Besides, the Potency in [4] was greater than 20.6 µM.
With `CNCC[C@H](Oc1ccccc1C)c1ccccc1`, the Potency was 15.8 µM (active) in [1], greater than 46 µM in assay [4], greater than 46 µM in [5] and 11.2 µM (active) in assay [20]. In [3], the activity, negative = inhibition is -13.9% [at 38 µM]. The Potency result in assay [12] and in [18] was “inactive” throughout. Besides, the call in assay [8], in assay [10] and in [11] was inactive.
Take `CC(C)(C)c1cc(-c2ccco2)c(C#N)c(SCC#N)n1`: in assay [19], the activity change, negative = inhibition is 28.8%. Also, the Potency in assay [4] was greater than 20.6 µM.
